Shown are actives, neighbours in structure and some others; about 10% of the full set was active somewhere.
HEK293 tox: cytotoxic compounds in HEK 293 cells | 94,000 compounds, 6.6% hits | Potency, µM (series often up to 115 µM), hits mostly inhibitors | HEK 293 viability, ATP luminescence (CellTiter-Glo), 48-72 h; note: nearly all actives have a fitted effect of over 60% in size
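Cytotoxicity was scored by loss of ATP-coupled luminescence (CellTiter-Glo) in HEK 293 cells. Compound treatment ran 48 or 72 hr at 37 degree Celsius, 5% CO2, 95% humidity.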
hNpr1 antagonist: human Npr1 receptor antagonism; 76,000 compounds, 1.6% hits; Potency, µM (doses to about 46.3 µM), most hits filed as inhibitors; HEK293 hNpr1 GloSensor cGMP, ANP-stimulated luminescence; AID 1347048; calls by dose curve; note: nearly all actives have a fitted effect of over 60% in size
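HEK293 cells stably expressing human Npr1 and cGMP GloSensor pGS-40F, loaded 2 h with 2% GloSensor reagent, given compound 30 min at room temperature. Luminescence read before and 20 min after 0.1 nM hNppA.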
FLuc inh: blocks purified firefly luciferase enzyme activity | P08659 | purified P. pyralis luciferase, luminescence, biochemical | Potency, µM (top dose mostly 115 µM), most hits filed as inhibitors | 76,000 compounds, 2.5% hits | AID 1347043; note: nearly all actives have a fitted effect of over 65% in size
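Luminescence read by CCD imaging after purified firefly luciferase (10nM final) was added to substrate buffer holding 10uM D-luciferin and 10uM ATP, pH 7.5, pre-dosed with compound.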
NIH3T3 tox: cytotoxic compounds in NIH 3T3 cells; Potency, µM (series often up to 96.7 µM), hits mostly inhibitors; 94,000 compounds, 4.3% hits; NIH 3T3 viability, CellTiter-Glo ATP luminescence, 48-72 h; note: nearly all actives have a fitted effect of over 55% in size
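Luminescent ATP readout (CellTiter-Glo, 10 min RT) after 48 or 72 hr compound exposure of NIH 3T3 cells seeded at 400 cells/well in 1536-well format; quantitative HTS.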
GPT2 inh: GPT2 alanine aminotransferase inhibition. 100,000 compounds, 0.25% hits. Q8TD30. Potency, µM (highest dose often 57.7 µM), most hits filed as inhibitors. AID 1671188. Recombinant GPT2, coupled pyruvate oxidase/HRP Amplex Red fluorescence; note: nearly all actives have a fitted effect of over 60% in size
Target sequence (Q8TD30 whole entry, looked up): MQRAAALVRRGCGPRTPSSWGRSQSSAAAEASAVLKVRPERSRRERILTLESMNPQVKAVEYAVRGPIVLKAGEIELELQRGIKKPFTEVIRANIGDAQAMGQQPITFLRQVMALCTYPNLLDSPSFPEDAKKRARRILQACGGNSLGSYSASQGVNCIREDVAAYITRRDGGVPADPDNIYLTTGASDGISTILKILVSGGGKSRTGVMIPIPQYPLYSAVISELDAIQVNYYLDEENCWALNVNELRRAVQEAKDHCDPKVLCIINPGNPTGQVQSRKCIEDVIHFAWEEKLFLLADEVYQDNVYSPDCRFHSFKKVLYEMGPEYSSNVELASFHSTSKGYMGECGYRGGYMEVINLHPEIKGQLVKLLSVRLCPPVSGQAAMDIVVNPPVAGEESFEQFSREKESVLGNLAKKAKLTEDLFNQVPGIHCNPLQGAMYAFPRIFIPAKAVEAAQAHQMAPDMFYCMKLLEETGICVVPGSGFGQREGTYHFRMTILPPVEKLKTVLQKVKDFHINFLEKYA
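Fluorescence read-out: pyruvate from GPT2 turnover coupled to pyruvate oxidase, HRP and Amplex Red (0.2mM ThPP, 0.2U/mL PO and HRP, 50uM Amplex final). Substrates 250uM a-KG, 2mM L-alanine; enzyme 10ng/uL; 30 min RT.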
A number is an active result; i = inactive; ? = inconclusive; nt = no result given; [ ] = dose if it differs, or a comment. Unless noted, calls come from the whole dose curve; as a rule, active = well fitted curve in the direction sought with a large enough effect; inconclusive = small, poorly fitted or top-dose-only effect, or another doubt; inactive = no such curve, though single readings can be large; an effect the other way counts as inactive or inconclusive.

SMILES | HEK293 tox | hNpr1 antagonist | FLuc inh | NIH3T3 tox | GPT2 inh
CC(=O)NC1CCN(Cc2ccc(-c3ccsc3)cc2)C1 (configuration not stated) | ? | nt | nt | ? | i
COC(=O)[C@@H]1Cc2c([nH]c3ccccc23)[C@H]2C[C@@H](NCCN(C)C)C[C@@H](c3cccc(Cl)c3)N21 | 6.3µM | i | ? | 4.5µM | i
COC(C)(C)C(=O)N1CCN(c2nc(-c3ccccc3)nc3c2CCC3)CC1 | 79µM | i | i | i | i
Cn1cccc1CN1CCC2(CC1)CN(c1ncccn1)CC2CO (configuration not stated) | i | i | i | i | i
COc1cccc(-c2ccc(C(=O)N3CCC(NC(=O)Nc4ccccc4)CC3)cc2)c1 | 25µM | nt | nt | ? | i
O=C(c1ccccn1)N1CCC2(CC1)CN[S+](=O)([O-])c1ccccc1N2 | i | i | i | i | i
COc1ccc(-c2cc(C(=O)NCc3ccc(Cl)cc3)c3cnn(C)c3n2)cc1 | ? | nt | nt | ? | i
Cc1cnc(C(=O)N2CC(Oc3ccc(-c4nc(-c5ccccc5)no4)cc3)C2)cn1 | i | i | i | i | i
c1ccc(C2(c3ccccc3)CCCN(Cc3cscn3)C2)cc1 | 40µM | i | i | ? | i[11.5 µM]
O=c1cc(-c2ccccn2)oc2c(NC3CCOCC3)nccc12 | i | i | i | 14µM | i
Cc1ncoc1C(=O)NCc1cc(Cl)cc2c(C)c(-c3ccccc3)[nH]c12 | ? | 2.8µM | ? | ? | i[11.5 µM]
O=C(c1ccc(F)cc1)N1CCCN(c2cc(-c3ccc(F)cc3)[nH]n2)CC1 | ? | i | i | i | i
Cc1cccc(S(=O)(=O)N2CCCC(Cn3c(C4CC4)nc4cccnc43)C2)c1 (configuration not stated) | 35µM | i | i | ? | i
O=C(Nc1cccc(-c2ccc(N3CCOCC3)nn2)c1)Nc1ccc(F)cc1F | ? | i | 2µM | ? | i
O=C(Nc1cc(F)cc(F)c1)N1CC(c2nnc(-c3ccncc3)o2)C2(CCOCC2)C1 (configuration not stated) | i | i | i | i | i
O=S(=O)(c1cc(F)ccc1F)N1CCC(C2CCNC2)CC1 (configuration not stated) | i | i | i | i | i
CC(C)Cn1c(=O)c(C(=O)NCCc2ccc(F)cc2)nc2cccnc21 | ? | nt | nt | ? | i
NCc1cccc(-c2ccc(OC(F)(F)F)cc2)c1 | 40µM | nt | nt | 32µM | i
Cc1nc(N2CCN(C(=O)c3ccc4c(c3)OCO4)CC2)cc(C(F)(F)F)n1 | i | i | i | i | i
O=C(N1CCC2(CC1)CC(N(Cc1ccccc1)C1CC1)CCO2)C1(c2ccccc2)CC1 (configuration not stated) | 40µM | ? | i | 45µM | i
COc1ccc(CC(=O)N2CCC[C@H]2c2nc(-c3ccccc3Cl)no2)cc1 | ? | ? | i | ? | i
O=C(c1ccco1)N1CCC2(CC1)CN(Cc1ccccc1)CC2CO (configuration not stated) | ? | i | i | i | i
CCCn1cc(-c2ccnc(NCc3cccc(C)c3)n2)c(C)n1 | ? | i | i | ? | i
FC(F)Oc1cccc(CNC2CCC3(CCNCC3)CC2)c1 | 50.1µM | i | i | ? | i
Cn1ccnc1CN1CCN(C(=O)C2(Cn3ccnc3)CC2)CC1 | i | i | i | i | i
CN(C)c1cccc(Oc2nnnn2[C@H]2CO[C@H]3[C@@H]2OC[C@@H]3NC(=O)NCc2ccccc2)c1 | i | i | i | i | i
O=C(Nc1cccc(F)c1)N1Cc2[nH]cnc2C[C@H]1c1nc(-c2ccccc2)no1 | 71µM | i | i | ? | ?
Cc1cccc(C2c3cc(OCc4nc(C(=O)NC(C)C)co4)ccc3CCN2C(=O)C2CC2)c1 (configuration not stated) | 18µM | i | i | 14µM | i
